Abs 340nm – compound absorbs light at 340 nm; 65,000 tested, under 10 active; fold change at 10 µM; compound absorbance at 340 nm, fold over control;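 active = at 10 µM dose, initial 340 nm absorbance at least 2 fold that of control wells; inactive = change under 2 fold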;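 note: initial absorbance extrapolated from kinetic A340 decline of NADH oxidation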
Spn PMK inh – blocks S. pneumoniae phosphomevalonate kinase. purified PMK, PK/LDH-coupled NADH absorbance 340 nm. inhibition, % at 10 µM. 0.49% of 65,000 active. AID 539;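 active = top-ranked compounds by inhibition in the single 10 µM screen, taking a fixed number of the strongest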
Fluor 339 460 – intrinsic fluorescence of library compounds, ex339/em460 – biochemical, MLSMR library, data from DPM-DC assay, artefact control, profiling panel; 5.5% of 65,000 active; AID 709; compound autofluorescence, ex339/em460 nm, NADH buffer; stronger effect = higher value; 1 = no-compound wells, NADH background; fluorescence fold increase at 10 µM;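 active = at 10 µM, mean starting fluorescence two-fold or more over control wells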;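 note: signal is the first read of a kinetic run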
Spn MK inh – S. pneumoniae mevalonate kinase inhibition. purified MK, PK/LDH-coupled NADH absorbance 340 nm. 0.48% of 65,000 active. inhibition, % at 10 µM;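 active = ranked among the strongest by inhibition in the single 10 µM screen, a fixed top-ranked set picked for dose follow-up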
DPM-DC inhibit – S. pneumoniae DPM-DC inhibition; calls only at 10 µM; AID 556; purified DPM-DC, PK/LDH coupled NADH fluorescence; 0.49% of 65,000 active;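 active = the 320 compounds with the highest percent inhibition in the single-dose primary screen, excluding strongly autofluorescent ones, cut at about 32% in these data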;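 note: kinetic rate of NADH fluorescence loss reporting ADP formed by the decarboxylase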
NADH enzymes – inhibition of NAD/NADH coupling enzymes, library profiling. coupled PK/LDH NADH assays, four targets. 0.02% of 65,000 active. IC50, µM (highest dose often 10 µM);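 active = single-dose screening hits from any of four coupled enzyme assays that gave an IC50 when retested across doses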;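 note: the DPM-DC format reads NADH fluorescence rather than 340 nm absorbance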
Of the large screens only hits and unclear results are named; the others gave an inactive call; ! = not active in a repeat. Most compounds without a hit are left out; they make up all but 6.8% or so of the library.

CCOC(=O)N1CCC(NC(=O)c2cccc3c2C(=O)N(Cc2cccnc2)C3)CC1	none
CCOC(=O)Cc1c(C)c2c(O)cc(O)cc2oc1=O	Fluor 339 460 2.4 (not shown: DPM-DC inhibit)
O=C(O)CCc1nc2ccccc2n(CCc2ccccc2)c1=O	Fluor 339 460 2.3
O=C(Cc1ccc(Cl)cc1)Nc1ccc(-c2nnc(-c3ccco3)o2)cc1	none
COc1ccc2nc(NC(=O)c3cccc(OCc4c(C)noc4C)c3)sc2c1	Fluor 339 460 4 (not shown: DPM-DC inhibit)
COCc1cc(C)nc2sc(C(=O)N3CCN(c4ccccc4)CC3)c(N)c12	none
Cc1cc(NC(=O)CSc2nnnn2C2CCCC2)no1	Fluor 339 460 2.84
O=c1c2cc(N3CCOCC3)ccc2[nH]c(=S)n1CCCN1CCCC1	none
O=C(O)CCc1nn2cc(-c3ccccc3)nc2[nH]c1=O	Fluor 339 460 2.4 (not shown: DPM-DC inhibit)
CC1(C)CC2CC(C)(CN2C(=O)COC(=O)c2ccc(Cl)cc2N)C1 (stereo not given)	Fluor 339 460 4.2 (not shown: DPM-DC inhibit)
Cc1cc(C)cc(OCc2ccc(C(=O)O)o2)c1	none
COc1ccccc1-c1cc(C(F)(F)F)nc(S(=O)(=O)CCCC(=O)NC(C)C)n1	none
CCn1cc(C(=O)O)c(=O)c2cc(F)c(N3CCNCC3)cc21	Fluor 339 460 2.5 (not shown: DPM-DC inhibit)
COc1cccc(-c2nn(C)c3sc(C(=O)NCc4ccco4)cc23)c1	Fluor 339 460 3.02
CCOC(=O)c1ccc2[nH]c(C)cc(=O)c2c1	Fluor 339 460 2.1 (not shown: DPM-DC inhibit)
CCCCSc1nc(N)c(C#N)c(-c2cccs2)c1C#N	none
CCOC(=O)c1c(C)c(C(=O)NCCCOC(C)C)c(C)n1C	none
CCOC(=O)N1CCN(C(=O)c2cc(-c3ccc(OCC)cc3)nc3ccccc23)CC1	Fluor 339 460 5.2 (not shown: DPM-DC inhibit)
COCc1cc(C)nc(NC2CCCCC2)c1C#N	Fluor 339 460 3.69 (not shown: DPM-DC inhibit)
Cc1ccc(-c2nc(C#N)c(N3CCCCC3)o2)cc1	Fluor 339 460 2.2 (not shown: DPM-DC inhibit)
Cc1ccccc1-n1nnnc1SC1CCOC1=O (stereo not given)	none
CCCCNC(=O)CCC(=O)Nc1ccc2nc(N3CCOCC3)cc(C)c2c1	Fluor 339 460 4.7 (not shown: DPM-DC inhibit)
CCOC(=O)c1c(C)n(C)c2ccc(O)c(CN3CCC(C)CC3)c12	Spn MK inh 48
O=S(=O)(c1ccc(Cl)c(C(F)(F)F)c1)N1CCN(CC(O)COCC2CCCO2)CC1 (stereo not given)	none
c1ccc(C(c2nnnn2C2CCCC2)N2CCCCCC2)nc1 (stereo not given)	none
C=CCSc1nnc(-c2c[nH]c3ccccc23)n1CC	none
Cc1ccnc2ccc(-c3nc4ccccc4o3)cc12	Fluor 339 460 5 (not shown: DPM-DC inhibit)
Cc1c(OCc2nn[nH]n2)ccc2c3c(c(=O)oc12)CCCC3	Fluor 339 460 3.8 (not shown: DPM-DC inhibit)
CCCc1cc(=O)[nH]c(SCC(=O)NC2CCCCC2)n1	none
O=C(c1cc2nc(-c3ccccc3)cc(C(F)(F)F)n2n1)N1CCOCC1	none
COc1ccc2nc3sc(C(=O)N4CCN(C)CC4)cc3cc2c1	Fluor 339 460 2.7
CCc1cc2c(=O)c(-c3nc4ccccc4n3C)coc2c(CN2CCN(C)CC2)c1O	Fluor 339 460 2.6
CCOC(=O)c1cc(C(=O)OCC)c2cc(Br)ccc2n1	none
Cc1cc(NC(=O)c2ccccc2-c2ccccc2C(=O)O)no1	none
CCOC(=O)N1CCC(n2c(SCC(=O)Nc3nccs3)nc3ccsc3c2=O)CC1	none
CCOCCCNC(=O)c1cc2c(-c3ccc(Cl)cc3)nn(C)c2s1	Fluor 339 460 2.1 (not shown: DPM-DC inhibit)
COc1ccc(C(=O)N2CCN(C(=O)CC(C)C)CC2)cc1OC	none
Cc1cc(N2CCN(c3nc(N4CCOCC4)nc4ccccc34)CC2)c2ccccc2n1	Fluor 339 460 2.1
CCOC(=O)c1[nH]c2ccc(OC)cc2c1NC(=O)c1nonc1C	none
c1nc(NC2CCCC2)c2[nH]cnc2n1	none
Cc1c(C)c2ccc(OCc3ccc(C(=O)O)o3)c(C)c2oc1=O	Fluor 339 460 3.9 (not shown: DPM-DC inhibit)
